# LGR2 antag = inhibitors of bursicon-induced Drosophila LGR2 receptor cAMP signaling; AID 720647; actives 0.35% (n = 380,000); HEK293 LGR2, CRE-luciferase, bursicon-stimulated, 4 h; inhibition, % at 9.99 µM;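 active means drop in luminescence signal, shown as inhibition above about 50% in the replicate tests, limit read from the data, passing the limit was not always enough; inconclusive means probably only some replicates passing the limit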;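 further: agonist challenge used bursicon conditioned medium at about half maximal strength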
# EWS-Fli inh = inhibitors of EWS/Fli oncoprotein transcriptional activity; A673 NR0B1-luciferase reporter, viability-normalised; inhibition, % at 12.6 µM; actives 0.67% (n = 350,000); AID 651661;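 active means mean inhibition of at least 50% after viability correction, with every replicate also passing that limit; inconclusive means mean reaches 50% but only one of two replicates passes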;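 further: firefly luciferase signal divided by Alamar Blue viability fluorescence both relative to DMSO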
# PAX8 reporter = inhibitors of PAX8 transcriptional activity in RMG-I cells | RMG-I TPO-luciferase reporter, SteadyGlo, 24 h | inhibition, % at 12.6 µM | actives 1.2% (n = 360,000);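 active means mean replicate inhibition at least 60% with every replicate also reaching 60%; inconclusive means only one of the two criteria is met; inactive means mean below 60% and not all replicates reaching 60%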;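 further: luciferase light reporting Pax8 driven TPO promoter activity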
# LMP1 NFkB inh = inhibitors of Epstein-Barr LMP1-induced NF-kappaB reporter; LMP1-induced NF-kappaB luciferase reporter cells, luminescence; inhibition, % at 12.5 µM; actives 0.69% (n = 350,000); AID 504558; in the data active means inhibition above about 41%; inconclusive means no clear call, values can overlap the other calls
# TROY signal inh = TROY signaling inhibition; Q293 LMP1-TROYcd NF-kB luciferase reporter, 4 h; inhibition, % at 10 µM; actives 0.98% (n = 360,000); AID 1347056;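 active means compounds whose plate-normalised and pattern-corrected inhibition of the luciferase reporter signal at the single screening dose is 50% or more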
# TWEAK Fn14 block = blocks TWEAK-Fn14 interaction in a reporter cell assay; AID 1159606; actives 2% (n = 360,000); inhibition, % at 10 µM; TWEAK-stimulated Fn14 reporter cells, luciferase luminescence, 8 h; in the data active means inhibition above about 50%
# A number is an active result; n = inactive; u = inconclusive; x = not tested or not shown. Sampled rows, rich in hits. Any-hit rate of the full collection: about 3.2%.
SMILES,LGR2 antag,EWS-Fli inh,PAX8 reporter,LMP1 NFkB inh,TROY signal inh,TWEAK Fn14 block
CC(C)C#Cc1ccc2c(c1)O[C@@H](CN(C)C(=O)c1cnccn1)[C@@H](C)CN([C@H](C)CO)S2(=O)=O,n,n,x,x,x,x
Cc1ccc(-c2ccccc2[C@H]2[C@@H](CO)N(C(=O)NC3CCCC3)[C@H]2C#N)cc1,n,n,x,x,x,x
COc1ccc(C2=Nn3c(nnc3C3CCCCC3)SC2)cc1OC,x,x,n,n,n,n
C[C@H](CO)N1C[C@H](C)[C@H](CN(C)S(=O)(=O)c2ccc(C#N)cc2)Oc2ncc(C#Cc3ccccc3)cc2C1=O,n,n,n,x,x,x
COCC(=O)Nc1ccc2c(c1)C(=O)N(C)[C@@H]1CC[C@@H](CC(=O)NCc3cccc(F)c3)O[C@H]1CO2,n,n,n,x,x,x
COC(=O)c1sc(-c2ccc(C(C)(C)C)cc2)cc1NC(=O)c1ccccc1C(=O)O,n,n,n,n,52,n
O=C(NC1C(=O)NNC1c1ccccc1)c1ccccc1 (stereo not drawn),x,x,x,44,n,n
Fc1ccc(Cn2c(-c3cscn3)nc3ccccc32)c(Cl)c1,x,x,n,n,n,n
Cc1ccccc1N=CC=C1OC(C)(C)C(C)(C)O1,n,n,79.1,n,n,n
Cc1ccc(NC(=O)CSc2nnc(NC(=O)C(C)C)s2)c(C)c1,n,n,n,62.6,n,n
CCCCCC(CC(=O)NO)C(=O)NC(C(=O)N1CCCC1CO)C(C)C (stereo not drawn),x,n,90,n,n,n
CN(C)c1ccc(/C=C/c2nc3ccccc3c(=O)[nH]2)cc1,91,79,n,48,70,88
COc1ccccc1S(=O)(=O)N(C)C[C@@H]1Oc2cc(C#CCC3CCCC3)ccc2S(=O)(=O)N([C@H](C)CO)C[C@@H]1C,n,n,64,x,x,x
CC=Cc1ccc2n(c1=O)C[C@H]1[C@H](CO)[C@@H](C(=O)NCCC)N(C(=O)c3cccnc3)[C@@H]21 (mixture of isomers),n,n,x,x,x,x
O=C(N[C@H]1CC[C@@H](CCNC(=O)c2cnccn2)O[C@H]1CO)c1ccc2c(c1)OCO2,n,n,n,x,x,x
C#CCOCCOCCOCCNc1nc(N2CCN(C(=O)CCCCCCCCCCNC(=O)[C@H]([C@@H](C)CC)n3cc(CCCCCN)nn3)CC2)nc(N2CCN(C(=O)CCCCCCCCCCNC(=O)[C@@H]([C@H](C)O)n3cc(C)nn3)CC2)n1,x,x,x,n,67.0,n
C[C@@H]1CN([C@@H](C)CO)C(=O)c2cc(-c3ccncc3)cnc2O[C@H]1CN(C)C(=O)C1CCCCC1,n,n,x,x,x,x
C#CCOCCOCCOCCNc1nc(N2CCN(C(=O)CCCCCCCCCCNC(=O)[C@H](CCCCN)n3cc(CCO)nn3)CC2)nc(N2CCN(C(=O)CCCCCCCCCCNC(=O)[C@H](CCCN=C(N)N)n3cc(C[C@@H](C)CC)nn3)CC2)n1,x,x,x,n,n,n
Cc1[nH]nc2ncc(C(=O)c3ccccc3O)cc12,x,x,n,n,n,59
COc1ccc(NC(=O)Nc2cccc3c2O[C@H](CN(C)C(=O)Nc2ccc(F)cc2)[C@@H](C)CN([C@H](C)CO)C3=O)cc1,n,n,n,x,x,x
COC(=O)c1ccc(Cn2cc(/C=C\[N+](=O)[O-])c3ccccc32)o1,n,68,n,n,n,n
CCNC(=S)NNC(=O)c1csc2c1CCC(C)C2 (stereo not drawn),x,x,x,n,n,n
O=c1[nH]c(/C=C/c2ccc(Br)cc2)nc2ccccc12,n,n,n,n,n,n
Cc1noc(C)c1NC(=O)N(C)C[C@H]1Oc2ccc(NS(=O)(=O)c3c(C)noc3C)cc2C(=O)N([C@@H](C)CO)C[C@@H]1C,n,n,x,x,x,x
COc1ccccc1C#Cc1ccc([C@H]2[C@@H](C#N)N(C(=O)C3CCC3)[C@H]2CO)cc1,n,n,64.2,x,x,x
SMILES,LGR2 antag,EWS-Fli inh,PAX8 reporter,LMP1 NFkB inh,TROY signal inh,TWEAK Fn14 block
CCOC(=O)c1ccc(Nc2ncnc3c2cnn3C)cc1,n,x,x,n,n,n
O=C(COc1ccc(/C=C\[N+](=O)[O-])cc1)N1CCOCC1,n,n,n,n,n,n
Cc1cc(C(N)=O)c2ccccc2n1,x,x,x,n,n,n
O=C(N/N=C\c1cn(-c2ccccc2)nc1-c1ccccc1)c1ccc(Br)o1,x,x,x,n,n,55
O=S(=O)(Cc1ccccc1)NCC[C@@H]1CC[C@H](NS(=O)(=O)c2ccccc2)[C@@H](CO)O1,n,n,n,x,x,x
O=C(Nc1ccc2oc(-c3ccccc3)nc2c1)c1ccc2c(c1)OCCO2,x,x,n,n,57.8,n
CC1CCN(c2ncnc3c2cnn3-c2ccccc2)CC1,n,n,n,n,n,n
O=C(Nc1ccccc1)C1=C[C@@H](c2ccccc2)C[C@@H](OCc2ccc(CO)cc2)O1,n,n,n,n,n,n
O=C1N(CCS(=O)(=O)c2ccccc2)Cc2ccccc2C[C@@]12N=C(c1ccc(OCCCO)cc1)O[C@H]2c1ccccc1,x,n,94.4,x,x,x
O=C(Nc1ccn(Cc2ccccc2F)n1)c1ccc(COc2ccccc2Cl)cc1,x,x,x,n,53.2,62.2
N#Cc1cccc(-c2ccc([C@@H]3[C@@H]4CN(S(=O)(=O)c5ccc(-c6ccccc6)cc5)C[C@H]3N4)cc2)c1,n,74.4,n,x,x,x
S=C(NN=C(c1ccccc1)c1ccccn1)N(Cc1ccccn1)Cc1ccccn1,n,n,x,63,n,n
O=C(CCCNS(=O)(=O)c1ccc(F)cc1)Nc1ccc(F)cc1,n,n,n,n,n,97.2
CCC1CCCCN1S(=O)(=O)c1ccc2c(c1)CCN2C(=O)C1CCC1 (stereo not drawn),x,x,x,n,n,n
CN(C)S(=O)(=O)c1ccc(-c2csc(N/N=C/c3ccco3)n2)cc1,102,n,n,n,71,104
Cc1ccc(C(=O)Oc2cc(N)n(S(=O)(=O)c3ccc(C)cc3)n2)cc1,n,n,n,n,n,68
N#CC1=C(N)SC(N)=C(C#N)C1c1cccc(Oc2ccccc2)c1,n,n,x,n,62,n

# Screening results from PubChem.
